Data on 14 compounds can be found in PubChem BioAssay (NCI).

SMILES strings stand for the structures. The panel holds about 83,000 compounds, 20% with a hit somewhere; the sample as a whole holds those more often.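 Interpretation: 100, growth as untreated; towards 0, rising growth inhibition; 0, no net growth; 0 to -100, cell death. Compounds scoring below 10 were considered active.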 Values without a mark were called inactive. Activity calls are given as the source filed them.

The experiment concerns LOX IMVI melanoma. The experiment can be described thus: NCI-60 one-dose screen, 48 h (100 = growth as untreated, 0 = no growth, -100 = all killed). The note with it: 10 µM unless noted.
On to `FC(F)(F)c1cc(-c2nnc3n2N=C(N2CCCC2)CS3)cc(C(F)(F)F)c1`, for which the growth is 84.3%.
In the case of `Clc1ccc(C2=NN(c3ccc(Cl)cc3)C(c3cccc(Nc4ccnc5cc(Cl)ccc45)c3)C2)cc1` (centres undefined) it was 85.1%; in that of `C=CCN(/C=C/CN(CC=C)CC=C)CC=C`, 103%.
In the case of `COc1ccc(-c2nnc3c4[nH]cnc4ncn23)c(OC)c1` it was 5.63% (active); in that of `Cc1ccc(S(=O)(=O)NCCN2c3nc4ccccc4cc3Sc3cc4ccccc4nc32)cc1`, 66.5%; in that of `O=C(CNC(=O)c1cccc2ccccc12)Nc1ccccc1Oc1cccc(O)c1`, 33.4% [5 µM].
Next, `COc1ccc2c(=O)c(OC)c(-c3cc(OC)c(OC)c(OC)c3)oc2c1`: 82.7%.
Consider `COc1cnc2c(c1)C(=O)c1c-2n(CCCN2CCC(O)CC2)c(=O)c2cc(F)ccc12`, for which the growth is -70.3% (active).
In the case of `O=C(/C=C/c1c(-c2ccccc2)[nH]c2ccccc12)S(=O)(=O)c1ccccc1` it was 56.5%.
Next, `O=C(Nc1nc2c(C(F)(F)F)cccc2s1)c1cc(Cl)ccc1O`: 5.52% (active); `CCN(CC)CCOCC[C@H]1CC[C@H]2[C@@H]3[C@H](C)Cc4cc(OS(N)(=O)=O)ccc4[C@H]3CC[C@]12C`: -65% (active); `NS(=O)(=O)c1ccc(N2CC(c3nc4ccccc4[nH]3)CC2=O)cc1` (centres undefined): 94.2%.
In the case of `COc1cnc2c(c1)C(=O)c1c-2n(CCCN2CCCC2)c(=O)c2cc(F)ccc12` it was -69.7% (active); in that of `COc1ccc(-n2cnc3cc(C(=O)N4CCCCC4)ccc32)cc1`, 97.9%.
